Here are results for 31 molecules from ChEMBL document CHEMBL1157539, “Thousands of chemical starting points for antimalarial lead identification” (Nature, 2010).

Holding throughout (assay type): functional
Assay [1] relates to Plasmodium falciparum. As to the kind of experiment: GSK_TCMDC: Inhibition of Plasmodium falciparum 3D7 in whole red blood cells, using parasite LDH activity as an index of growth. Test compounds present at 2uM.
Assay [2] relates to Plasmodium falciparum. Nature of the assay: GSK_TCMDC: Inhibition of Plasmodium falciparum Dd2 in whole red blood cells, using parasite LDH activity as an index of growth. Test compounds present at 2uM.
The subject of the next assay is HepG2. As to the kind of experiment: GSK_TCMDC: Percent inhibition of human HepG2 cell line. Test compounds present at 10uM.

One may read the Inhibition as the change of the read-out against control, counted positive when it falls. Low values mean little suppression, high ones strong suppression.

Turning to `Cc1ccc2[nH]c(C)cc(=NN=CC=Cc3ccccc3)c2c1`, the Inhibition in the assay with Plasmodium falciparum [1] was 92%; in the assay with Plasmodium falciparum [2] it was 28%; in the assay with HepG2, 0%.
For `Cc1ccccc1CN1CCCN(Cc2ccc(C(=O)Nc3ccc(C(C)(C)C)cc3)cc2)CC1.O=C(O)C(F)(F)F`, in that order: 89%, 5% and 52%.
For `O=C(/C=C/c1ccc(Cl)c(Cl)c1)NCCCCCN1CCCC(c2c[nH]c3ccccc23)C1` (stereo not drawn), in that order: 99%, 22% and 25%.
On to `CC(C)(C)c1nn(-c2ccc(Cl)cc2)c2[nH]c(=O)c(CNC3CCCC3)cc12`, for which the Inhibition turned out to be 99% in the assay on Plasmodium falciparum [1], 99% in the assay with Plasmodium falciparum [2] and 0% with HepG2.
Consider `CC(=O)N1N=C(c2ccc(F)cc2)Sc2c1nc(C1CCCCC1)n2C(C)=O`, for which the values for the Inhibition in the assay on Plasmodium falciparum [1], in the assay with Plasmodium falciparum [2] and in the assay with HepG2 were 92%, 9% and 4%, respectively.
The like results for `CS(=O)(=O)c1ccc(CCNCc2ccc(-c3ccc(CN(C(=O)c4ccco4)C4CCN(Cc5ccccc5)CC4)cc3)nc2)cc1.O=C(O)C(F)(F)F` were, in that order, 85%, 38% and 13%.
The like results for `O=C(O)C(F)(F)F.O=S(=O)(NCCN1CCCC1)c1cccc(-c2cccc(CNCCc3cccs3)c2)c1` were, in that order, 100%, 45% and 30%.
The like results for `Cc1cc(=NN=CC=Cc2ccccc2)c2cc(F)ccc2[nH]1` were, in that order, 100%, 36% and 8%.
Consider `O=C(NCCCCN1CCN(c2cccc(Cl)c2Cl)CC1)c1ccc2c(c1)CCN(C1CCC1)CC2`, for which the values for the Inhibition in the assay with Plasmodium falciparum [1], with Plasmodium falciparum [2] and in the assay with HepG2 were 95%, 31% and 97%, respectively.
For `COc1cc(C)c(C(O)CNC(C)CCc2ccccc2)cc1C.Cl` (stereo not drawn), in that order: 98%, 98% and 1%.
Turning to `CCC(C)NC(=O)CN1CN(c2ccccc2)C2(CCN(C(=O)c3ccc(-c4ccccc4)cc3)CC2)C1=O` (stereo not drawn), the results for the Inhibition with Plasmodium falciparum [1], in the assay with Plasmodium falciparum [2] and in the assay with HepG2 were 100%, 100% and 0%, respectively.
As for `Cl.O=c1cc(NCCCNCc2cc(Br)cs2)[nH]c2ccccc12`, the Inhibition in the assay on Plasmodium falciparum [1] is on record as 85%; in the assay with Plasmodium falciparum [2] it was 5%; in the assay on HepG2, 11%.
The like results for `CC(C)C(=O)ONC1=NC(C)(C)N(OCCCOc2cc(Cl)c(Cl)cc2Cl)C(NOC(=O)C(C)C)=N1` were, in that order, 92%, 93% and 64%.
The like results for `CCOC(=O)c1ccc(N2CCCCC2)c(NC(=O)C(Cl)(Cl)Cl)c1` were, in that order, 96%, 97% and 11%.
For `CC[C@H](NC(=O)c1c(CC2CCN(CC(C)=O)CC2)c(-c2ccccc2)nc2ccccc12)c1ccccc1`, in that order: 97%, 96% and 7%.
Turning to `Cl.N#Cc1ccc2c(c1)CCN(CCC1CCC(NC(=O)/C=C/c3cccc4ccccc34)CC1)CC2` (stereo not drawn), the Inhibition is given as 96% in the assay with Plasmodium falciparum [1], 12% with Plasmodium falciparum [2] and 16% with HepG2.
The like results for `CCNc1cc(C(=O)N[C@@H](Cc2ccc(F)c(F)c2)[C@H](O)CNCc2cccc(OC)c2)cc(N2CCCCS2(=O)=O)c1.Cl` were, in that order, 99%, 85% and 4%.
For `Cc1[nH]c(C)c(-c2ccc(-c3ccc(OC(F)(F)F)cc3)cc2)c(=O)c1Br`, in that order: 96%, 97% and 33%.
As to `OC(c1nnc(S)n1-c1ccccc1)C(O)c1nnc(S)n1-c1ccccc1` (stereo not drawn), the Inhibition with Plasmodium falciparum [1] turned out to be 92%; in the assay on Plasmodium falciparum [2], 89%; in the assay on HepG2, 18%.
The like results for `Cl.O=S(=O)(Nc1cc2c(cc1OCc1ccccc1)CCN(C1CCC1)CC2)c1ccc(-c2ccc(Cl)cc2)cc1` were, in that order, 92%, 12% and 18%.
Regarding `COc1ccc2c(c1)CC(NCc1ccc(-c3ccc4nc[nH]c4c3)cc1)C2.O=C(O)C(F)(F)F` (stereo not drawn), the Inhibition in the assay with Plasmodium falciparum [1] was 100%; with Plasmodium falciparum [2], 71%; with HepG2, 30%.
The like results for `O=C(C=Cc1ccc(Cl)c(Cl)c1)NCCCCCN1CCC(CCCNS(=O)(=O)c2ccc(F)cc2)CC1` were, in that order, 93%, 20% and 52%.
For `O=C(Nc1cccc(-c2ccc(-c3nc4cc(C(F)(F)F)ccc4[nH]3)cc2)c1)c1cccnc1`, in that order: 100%, 97% and 73%.
For `CC(CN1CCN(C)CC1)C(=O)Nc1ccc(-c2csc(-c3nc4ccccc4[nH]3)c2)cc1` (stereo not drawn), in that order: 93%, 26% and 15%.
Turning to `NC1=NC(c2ccccc2)(c2ccccc2)C(=O)N1CC1CCC1.O=CO`, the Inhibition in the assay with Plasmodium falciparum [1] turned out to be 96%; in the assay on Plasmodium falciparum [2] it was 74%; in the assay with HepG2, 17%.
For `C(=Cc1ccccc1)C=NN=c1cc[nH]c2ccccc12`, in that order: 100%, 100% and 24%.
Regarding `CCCCCN1C(=O)N(c2ccc(Cl)c(Cl)c2)C(N(O)C(=O)Nc2ccc(Cl)c(Cl)c2)C1(C)C` (stereo not drawn), the Inhibition in the assay with Plasmodium falciparum [1] was found to be 94%; with Plasmodium falciparum [2], 99%; in the assay with HepG2, 0%.
Turning to `Cl.O=C(C=Cc1cccs1)N(CCCn1ccnc1)c1nc2ccc(F)cc2s1`, the Inhibition in the assay with Plasmodium falciparum [1] turned out to be 98%; with Plasmodium falciparum [2], 28%; with HepG2, 0%.
The like results for `Cc1cc(=NN=Cc2ccc(Cl)cc2)c2cc(C(F)(F)F)ccc2[nH]1` were, in that order, 91%, 32% and 0%.
For `Cc1ccc(-c2cc(C(=O)Nc3ccc(S(=O)(=O)N4CCCCC4C)cc3)n[nH]2)c(O)c1` (stereo not drawn), in that order: 100%, 99% and 37%.
The like results for `COc1ccc2nccc(N3CCC(NCCNCc4ccc5c(n4)NC(=O)CO5)C3)c2n1.Cl` (stereo not drawn) were, in that order, 100%, 47% and 0%.
